# Test results as given in PubChem BioAssay (NCATS).
# Unmarked numbers belong to inactive results. Results filed as inconclusive are left out. A call without a number means that no potency is given here. The source made the active and inactive calls. Unless noted, calls follow the shape of the dose curve; as a rule, active = well fitted curve in the direction sought with a large enough effect; inconclusive = small, poorly fitted or top-dose-only effect, or another doubt; inactive = no such curve, though single readings can be large; an effect the other way counts as inactive or inconclusive.
# What was measured:
# [1] = target: Cytochrome P450 1A2 (Homo sapiens) (UniProt P05177); test: p450-cyp1a2 (AID 410; calls by dose curve; also: potency is read from the fitted curve at half-maximal effect)
# Procedure, shortened: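 20nM CYP1A2, 100uM Luciferin-ME (=Km), 100mM KPO4; cpd 10 min RT; +NADPH regen, 60 min RT; stop/detect 20 min; luminescence. Normalized to furafylline 57 uM = full inhibition.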
# [2] = NFAT Signaling Pathway (AID 444; active = well fitted curve in either direction with a large enough effect, not every such curve was filed as active;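 also: carbachol stimulus at about its EC50 of 1 µM final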); details: Jurkat NFAT-bla M1, carbachol, beta-lactamase ratio, 5 h; at 7.69 µM (top of the series) unless noted
# Procedure, shortened: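 Jurkat cells carrying an NFAT-driven β-lactamase reporter and co-transfected muscarinic M1 receptor were treated with compound plus carbachol (1 uM final, an EC50 level) for 5 h at 37 °C. CCF4 loading followed for 1 h at RT; 460/530 nm ratio gave %activity.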
# [3] = Stat Signaling Pathway (AID 446; active = well fitted curve in either direction with a large enough effect, not every such curve was filed as active;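 also: ME-180 cervical cancer cells given 40 pM IL-6 alongside compound; SIE-controlled beta-lactamase reporter measured as 460/530 nm FRET emission ratio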); details: ME-180 (cervical carcinoma) SIE beta-lactamase reporter, IL-6 stimulated, 5 h; at 7.69 µM (top of the series) unless noted
# Procedure, shortened: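 Overnight-plated ME-180 cells bearing a STAT Inducible Element beta-lactamase reporter; 5 h co-exposure to compound and 40 pM IL-6; values normalized to 300 pM IL-6 and 125 nM JAK inhibitor controls.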
# [4] = target: Glucocorticoid receptor (Homo sapiens) (UniProt P04150); test: GR-EFC Redistribution (AID 451; calls by dose curve; also: potency is read from the fitted curve at half-maximal effect); details: CHO-K1 GR-EFC translocation, beta-gal luminescence, 2 h
# Procedure, shortened: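 CHO-K1 cells stably expressing nuclear-localized β-gal enzyme acceptor and GR fused C-terminally to the enzyme donor fragment; ligand-driven nuclear translocation restores β-gal by complementation. Compounds titrated up to 46 uM final, 2 h at 37 °C; luminescence read.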
# [5] = target: Mitogen-activated protein kinase 10 (Mus musculus) (UniProt Q61831); test: JNK3 AlphaScreen Assay (AID 530; active = well fitted curve in either direction with a large enough effect, not every such curve was filed as active;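 also: kinase came from lysate of stimulated human HepG2 cells; signal reports phosphorylation of biotinylated GST-cJun 1-79 at Ser73 with 10 µM ATP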)
# Procedure, shortened: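 Biotinylated GST-cJun(1-79) served as substrate for JNK3 in HepG2 lysates stimulated with IL-1beta and TNF-alpha. ATP was 10 uM final, pH 7.6. Ser73 phosphorylation was quantified by AlphaScreen (680 nm excitation).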
# [6] = target: 3',5'-cyclic-AMP phosphodiesterase 4B (Homo sapiens) (UniProt Q07343); test: qHTS Assay for Inhibitors of PDE-IV (AID 607; active = well fitted activation curve with a large enough effect in the main read-out, with a control signal flat, not every such curve was filed as active)
# Procedure, shortened: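 Live HEK293 cells with a modified cyclic nucleotide-gated (CNG) channel report intracellular cAMP via membrane-potential dye fluorescence (ex 535/em 590 nm). Endogenous PDE-IV was targeted. Compounds were tested at up to 22.9 uM final; RO 20-1724 100 uM served as control.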
# [7] = target: Guanine nucleotide-binding protein G(i) subunit alpha-1 (Homo sapiens) (UniProt P63096); test: qHTS Assay for Inhibitors of RGS12 GoLoco Motif Activity (Green Fluorophore) (AID 879);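 also: negative values mean loss of peptide binding seen as reduced polarization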
# Procedure, shortened: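 A drop in FITC polarization marked displacement of the FITC-tagged RGS12 GoLoco peptide (10 nM) from Gαi1 (50 nM). Compounds were incubated 10 min at room temperature in Tris pH 7.5 buffer containing 150 mM NaCl, 0.1 mM GDP and 0.05% NP40; unlabeled peptide titration served as control.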
# [8] = qHTS Assay for Identification of Small Molecule Antagonists for NFkB Signaling Pathway (AID 895; active = well fitted inhibition curve with a large enough effect in the signal ratio, with a control signal flat, not every such curve was filed as active; the % refers to the signal ratio)
# Procedure, shortened: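 NFkB-bla ME-180 cervical carcinoma cells with beta-lactamase reporter under NFkB response element; compounds added, then TNF alpha at 10 pM final (EC50), 5 h at 37 C. LiveBLAzer substrate 2 h, room temperature; emission 460/530 nm at 405 nm excitation.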
# [9] = target: Muscarinic acetylcholine receptor M1 (Rattus norvegicus) (UniProt P08482); test: qHTS Assay for Antagonists of Acetylcholine Muscarinic M1 Receptor: Measurement of IP-One Response (AID 944); also: nearly all actives have a fitted effect of over 75% in size
# Procedure, shortened: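 Read-out: HTRF competition between d2-IP1 and Eu-cryptate anti-IP1 antibody, emission 620 and 665 nm. Stimulus was carbachol, EC80 (200 nM), for 30 min in M1-CHO cells (rat receptor), after 10 min compound pre-treatment.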
# [10] = target: Pyruvate kinase (Leishmania mexicana) (UniProt Q27686); test: qHTS Validation Assay for Inhibitors of Leishmania Mexicana Pyruvate Kinase (AID 945)
# Procedure, shortened: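 Substrate mix (0.5 mM PEP, 0.1 mM ADP, 7 mM MgCl2, 50 mM KCl, pH 7.2 imidazole) received compound by pin tool, then 0.2 nM LmPYK E451W. After 1 h at room temperature, PKLight was added and luminescence measured.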
# [11] = target: Pyruvate kinase PKM (Homo sapiens) (UniProt P14618); test: qHTS Assay for Activators of Human Muscle Pyruvate Kinase (AID 954; active = well fitted curve in the direction sought with a large enough effect, not every such curve was filed as active)
# Procedure, shortened: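 Screening used highly purified human pyruvate kinase M2 under submaximal activity, with PEP at its Km and ADP below Km. After an hour at room temperature, ATP was read by luciferase luminescence.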
# [12] = target: Alpha-galactosidase A (Homo sapiens) (UniProt P06280); test: Counterscreen for Glucocerebrosidase Inhibitors: qHTS Assay for Human alpha-Galactosidase at pH 4.5 (AID 992)
# Procedure, shortened: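 Each compound is preincubated briefly with 2 nM enzyme before substrate addition (80 uM); plates then sit 20 min at ambient temperature, are quenched with 1M NaOH/1M glycine, and read fluorometrically.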
# [13] = target: alpha-glucosidase (Oryza sativa, rice) (UniProt Q653V4); test: Counterscreen for Glucocerebrosidase Inhibitors: qHTS Assay for Rice alpha-Glucosidase at pH 5.0 (AID 997)
# Procedure, shortened: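 Endpoint fluorogenic assay at pH 5.0: compounds (0.7 nM to 77 uM) titrated against 4 nM rice enzyme and 400 uM 4-MU-alpha-glucoside for 20 min at room temperature; NaOH/glycine stop, read ex 365/em 440 nm, Hill-fitted AC50.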
# [14] = Validation of Assay for Modulators of Lamin A Splicing (AID 1459; active = well fitted curve in the direction sought with a large enough effect in the signal ratio; the % refers to the signal ratio;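 also: cells exposed to compound for two days before reading; ratio rise marks activators and ratio drop marks inhibitors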)
# Procedure, shortened: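 HeLa S3 lamin A-EGFP/DsRed2 stable clone, 600 cells/well, Opti-MEM 2% FBS; compounds by pin tool; 48 hrs, 37 °C/5% CO2; Acumen 488 nm scan, objects 10-100 um; GFP/RFP intensity ratio.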
# [15] = target: DNA repair nuclease/redox regulator APEX1 (Homo sapiens) (UniProt P27695); test: qHTS Validation Assay for Inhibitors of the Human Apurinic/apyrimidinic Endonuclease 1 (APE1) (AID 1705;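 also: TAMRA fluorescence gain over two minutes as APE1 cuts a quenched THF abasic duplex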)
# Procedure, shortened: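 qHTS, 1536-well. APE1 + cpd 15 min RT → 50 nM TAMRA/BHQ-2 THF-abasic dsDNA substrate → kinetic fluorescence, 3 reads/60 s; delta(read3−read1) = reaction progress. No-enzyme buffer = negative control.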
# [16] = Counterscreen for APE1 Inhibitors: Fluorescent Dye Displacement Validation Assay (AID 1707)
# Procedure, shortened: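 Loss of Thiazole Orange fluorescence marks promiscuous DNA binders. The dye (250 nM) is mixed with 50 nM abasic-site dsDNA in pH7.5 Tris buffer containing MgCl2, then compounds are added and emission is read once.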
# [17] = qHTS for differential inhibitors of proliferation of Plasmodium falciparum line 7G8 (AID 1815);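 also: potency is read from the fitted curve at half-maximal effect; parasite growth measured after three days of incubation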
# [18] = qHTS for differential inhibitors of proliferation of Plasmodium falciparum line GB4 (AID 1816); details: Potency: Plasmodium falciparum GB4 proliferation inhibition;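 also: potency is read from the fitted curve at half-maximal effect; parasite growth measured after 72 h incubation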
# [19] = qHTS for differential inhibitors of proliferation of Plasmodium falciparum line 3D7 (AID 1876); also: potency is read from the fitted curve at half-maximal effect
# [20] = qHTS for differential inhibitors of proliferation of Plasmodium falciparum line D10 (AID 1877);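 also: potency is read from the fitted curve at half-maximal effect; parasites grown with compound for 72 h before DNA staining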
# [21] = qHTS for differential inhibitors of proliferation of Plasmodium falciparum line W2 (AID 1883); details: Potency: Plasmodium falciparum W2 proliferation inhibition;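 also: potency is read from the fitted curve at half-maximal effect; parasites grown with compound for 72 h before lysis and staining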
# [22] = qHTS for differential inhibitors of proliferation of Plasmodium falciparum line HB3 (AID 1886); details: Potency: Plasmodium falciparum HB3 proliferation inhibition;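 also: potency is read from the fitted curve at half-maximal effect; parasites grown with compound for 72 h before SYBR Green readout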
# [23] = target: ATP-dependent DNA helicase Q1 (Homo sapiens) (UniProt P46063); test: qHTS Validation Assay for Inhibitors of RecQ-Like Dna Helicase 1 (RECQ1) (AID 2353)
# Procedure, shortened: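 RECQ1T1 50 nM; forked duplex (20 bp + 30-nt ss tails) 200 nM, ATP 2 mM final; pH 8.0, 2 mM MgCl2, 2.5 ug/ml poly(dI-dC); 15 min compound preincubation; discontinuous kinetic read over 2 h at RT.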
# [24] = target: RecQ-like DNA helicase BLM (Homo sapiens) (UniProt P54132); test: qHTS Validation Assay for Inhibitors of Bloom's syndrome helicase (BLM) (AID 2364)
# Procedure, shortened: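 BLM 50 nM in 25 mM Tris-HCl pH 8.0, 5 mM NaCl, 2 mM MgCl2, 1 mM DTT, 0.01% Tween-20, 2.5 ug/ml poly(dI-dC); 15 min cpd preinc, RT. Start: 200 nM forked DNA + 2 mM ATP (final). TAMRA read, 2 reads 2 h apart.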
# [25] = Quantitative high throughput screen for delayed death inhibitors of the malarial parasite plastid, 96 hour incubation (AID 488745); also: potency is read from the fitted curve at half-maximal effect; nearly all actives have a fitted effect of over 70% in size
# Procedure, shortened: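 Luciferase-expressing P. falciparum, infected RBCs 2% Hct/0.1% parasitemia (final); 96 h cpd exposure, 37 C, 5% CO2; RPMI 1640 + 0.5% Albumax, bicarbonate, gentamycin. Readout: luminescence loss = growth inhibition.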
# [26] = Quantitative high throughput screen for delayed death inhibitors of the malarial parasite plastid, 48 hour incubation (AID 488752); also: potency is read from the fitted curve at half-maximal effect; nearly all actives have a fitted effect of over 65% in size
# Procedure, shortened: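 Luciferase-expressing P. falciparum in RBCs, 2% Hct, 0.1% parasitemia final; RPMI 1640 + 0.5% Albumax; 48 h, 37 C, 5% CO2; luminescence readout, signal drop = growth inhibition.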
# [27] = target: M-phase phosphoprotein 8 (Homo sapiens) (UniProt Q99549); test: qHTS Validation Assay for Inhibitors for MPP8 Chromodomain Interactions with Methylated Histone Tails (AID 488949); also: potency is read from the fitted curve at half-maximal effect; nearly all actives have a fitted effect of over 55% in size
# Procedure, shortened: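 50 nM MPP8 + 50 nM b-H3K9me3 peptide, PBS pH 7.4/0.01% Tween-20, 30 min RT; + cpd 30 min RT; + AlphaScreen donor/Ni-chelate acceptor beads 10 ug/mL final, 30 min dark; luminescence read.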
# [28] = target: Thyrotropin receptor (Homo sapiens) (UniProt P16473); test: qHTS Assay for Antagonists of the Thyroid Stimulating Hormone Receptor (AID 488980)
# Procedure, shortened: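 Readout is cAMP by HTRF competition between cellular cAMP and cAMP-d2 for a cryptate-labelled antibody. Antagonism was assessed in TSHR-transfected HEK293 cells stimulated with 4 nM TSH (EC80, final) in the presence of RO 20-1724.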
# [29] = target: Thyrotropin-releasing hormone receptor (Homo sapiens) (UniProt P34981); test: qHTS for Small Molecule Agonists and Allosteric Enhancers of Human TRH Receptor: Validation Screen for Agonists (AID 493127;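 active = calcium activation more than 3 SD above the typical response in the agonist read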;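 also: intracellular calcium rise by fluo-8 fluorescence before TRH EC20 addition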); details: TRH receptor agonist cell assay; at 2 µM; hits give high values
# Procedure, shortened: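 Read-out: intracellular calcium release measured kinetically by FDSS (fluo-8, ex 480/em 530 nm), 1 reading/s after a 10-cycle baseline. TRHR cells, 2000/well, cultured 18 h at 33.5C, dye-loaded at room temp. Compound-evoked positive calcium signal flags agonists.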
# [30] = target: Galactokinase (Homo sapiens) (UniProt P51570); test: qHTS Validation Assay for Inhibitors of Human Galactokinase (GALK) (AID 493189)
# Procedure, shortened: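 5 nM GALK / 100 uM galactose / 35 uM ATP, 20 mM HEPES pH8.0, 5 mM MgCl2, 60 mM NaCl, 1 mM DTT, 0.01% BSA (final). RT 1 h; Kinase-Glo Plus luminescence.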
# [31] = target: Voltage-gated inwardly rectifying potassium channel KCNH2 (Homo sapiens) (UniProt Q12809); test: qHTS Assay for Small Molecule Inhibitors of the Human hERG Channel Activity (AID 588834);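 also: potency is read from the fitted curve at half-maximal effect; lower thallium flux fluorescence means stronger hERG block; nearly all actives have a fitted effect of over 50% in size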
# Procedure, shortened: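 Step 1: BacMam hERG transduction of U2OS, 4 hrs RT. Step 2: overnight 37 °C, plate 2000 cells/well, 4 hr. Step 3: FluxOR load, compound 10 min, stimulate, read fluorescence.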
# Chain of RecQ-like DNA helicase BLM (Homo sapiens) (P54132 whole entry, looked up): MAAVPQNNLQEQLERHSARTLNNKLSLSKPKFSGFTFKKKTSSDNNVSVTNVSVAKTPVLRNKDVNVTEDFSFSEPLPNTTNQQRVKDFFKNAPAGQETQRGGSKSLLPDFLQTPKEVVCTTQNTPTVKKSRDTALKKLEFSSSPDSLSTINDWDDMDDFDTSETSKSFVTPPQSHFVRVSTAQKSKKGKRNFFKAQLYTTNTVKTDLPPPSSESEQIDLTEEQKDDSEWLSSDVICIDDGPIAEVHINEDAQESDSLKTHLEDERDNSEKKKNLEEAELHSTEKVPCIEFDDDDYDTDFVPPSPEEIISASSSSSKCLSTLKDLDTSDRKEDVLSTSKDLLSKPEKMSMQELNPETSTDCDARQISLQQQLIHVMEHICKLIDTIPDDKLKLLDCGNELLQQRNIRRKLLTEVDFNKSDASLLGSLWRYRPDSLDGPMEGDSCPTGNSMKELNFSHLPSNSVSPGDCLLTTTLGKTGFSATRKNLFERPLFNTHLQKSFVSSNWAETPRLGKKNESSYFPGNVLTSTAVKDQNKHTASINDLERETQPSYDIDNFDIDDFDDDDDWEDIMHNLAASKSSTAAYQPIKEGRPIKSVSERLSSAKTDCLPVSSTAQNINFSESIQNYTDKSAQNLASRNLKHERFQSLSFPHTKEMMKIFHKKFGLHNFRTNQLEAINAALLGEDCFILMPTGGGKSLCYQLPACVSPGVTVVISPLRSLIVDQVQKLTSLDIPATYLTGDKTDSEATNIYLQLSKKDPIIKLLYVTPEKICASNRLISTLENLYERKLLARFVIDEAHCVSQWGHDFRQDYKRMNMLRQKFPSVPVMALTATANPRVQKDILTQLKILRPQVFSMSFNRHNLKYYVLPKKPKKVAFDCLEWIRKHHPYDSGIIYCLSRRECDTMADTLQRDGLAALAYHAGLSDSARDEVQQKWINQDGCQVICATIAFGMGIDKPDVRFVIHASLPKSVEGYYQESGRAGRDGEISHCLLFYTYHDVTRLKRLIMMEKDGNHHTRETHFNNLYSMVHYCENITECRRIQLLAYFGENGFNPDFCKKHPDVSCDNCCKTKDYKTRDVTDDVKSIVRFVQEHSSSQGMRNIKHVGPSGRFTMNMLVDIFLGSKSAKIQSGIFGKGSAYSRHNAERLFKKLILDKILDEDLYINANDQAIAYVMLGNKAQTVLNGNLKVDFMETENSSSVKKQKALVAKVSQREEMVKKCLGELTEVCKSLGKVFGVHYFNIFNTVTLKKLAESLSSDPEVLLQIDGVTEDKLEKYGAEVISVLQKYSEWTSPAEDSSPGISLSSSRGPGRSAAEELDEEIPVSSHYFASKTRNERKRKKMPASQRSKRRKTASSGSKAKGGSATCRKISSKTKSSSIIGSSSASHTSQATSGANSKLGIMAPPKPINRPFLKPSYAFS
# Chain of Guanine nucleotide-binding protein G(i) subunit alpha-1 (Homo sapiens) (P63096 whole entry, looked up): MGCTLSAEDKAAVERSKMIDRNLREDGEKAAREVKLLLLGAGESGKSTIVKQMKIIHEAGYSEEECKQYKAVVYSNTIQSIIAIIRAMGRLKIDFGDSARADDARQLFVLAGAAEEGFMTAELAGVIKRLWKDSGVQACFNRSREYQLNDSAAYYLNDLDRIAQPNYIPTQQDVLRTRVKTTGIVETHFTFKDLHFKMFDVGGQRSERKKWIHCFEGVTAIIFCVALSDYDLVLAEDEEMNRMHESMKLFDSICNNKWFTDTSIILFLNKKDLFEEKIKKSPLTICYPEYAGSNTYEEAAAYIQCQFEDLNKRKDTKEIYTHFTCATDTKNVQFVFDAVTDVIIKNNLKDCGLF
# Chain of Alpha-galactosidase A (Homo sapiens) (P06280 whole entry, looked up): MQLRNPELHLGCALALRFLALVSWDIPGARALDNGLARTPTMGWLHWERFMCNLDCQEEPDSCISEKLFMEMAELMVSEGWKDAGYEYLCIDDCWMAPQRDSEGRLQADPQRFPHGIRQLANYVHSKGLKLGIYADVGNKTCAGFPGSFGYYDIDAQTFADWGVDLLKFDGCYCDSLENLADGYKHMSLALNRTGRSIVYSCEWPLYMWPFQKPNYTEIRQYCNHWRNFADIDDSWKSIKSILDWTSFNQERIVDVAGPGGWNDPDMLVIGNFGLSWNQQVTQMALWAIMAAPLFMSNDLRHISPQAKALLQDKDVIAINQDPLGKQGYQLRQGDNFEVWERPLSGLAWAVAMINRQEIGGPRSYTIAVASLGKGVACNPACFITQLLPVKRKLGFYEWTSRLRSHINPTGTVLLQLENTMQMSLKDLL
# Chain of DNA repair nuclease/redox regulator APEX1 (Homo sapiens) (P27695 whole entry, looked up): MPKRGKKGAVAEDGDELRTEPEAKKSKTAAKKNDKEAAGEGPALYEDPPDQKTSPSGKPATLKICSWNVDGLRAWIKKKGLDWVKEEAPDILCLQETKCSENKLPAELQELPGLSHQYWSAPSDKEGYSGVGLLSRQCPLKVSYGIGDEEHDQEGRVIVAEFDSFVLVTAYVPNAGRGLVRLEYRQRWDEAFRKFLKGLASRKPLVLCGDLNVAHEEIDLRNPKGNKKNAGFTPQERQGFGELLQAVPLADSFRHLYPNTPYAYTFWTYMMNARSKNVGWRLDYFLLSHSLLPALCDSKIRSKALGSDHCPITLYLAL
# Chain of Glucocorticoid receptor (Homo sapiens) (P04150 whole entry, looked up, the tested form may be a part): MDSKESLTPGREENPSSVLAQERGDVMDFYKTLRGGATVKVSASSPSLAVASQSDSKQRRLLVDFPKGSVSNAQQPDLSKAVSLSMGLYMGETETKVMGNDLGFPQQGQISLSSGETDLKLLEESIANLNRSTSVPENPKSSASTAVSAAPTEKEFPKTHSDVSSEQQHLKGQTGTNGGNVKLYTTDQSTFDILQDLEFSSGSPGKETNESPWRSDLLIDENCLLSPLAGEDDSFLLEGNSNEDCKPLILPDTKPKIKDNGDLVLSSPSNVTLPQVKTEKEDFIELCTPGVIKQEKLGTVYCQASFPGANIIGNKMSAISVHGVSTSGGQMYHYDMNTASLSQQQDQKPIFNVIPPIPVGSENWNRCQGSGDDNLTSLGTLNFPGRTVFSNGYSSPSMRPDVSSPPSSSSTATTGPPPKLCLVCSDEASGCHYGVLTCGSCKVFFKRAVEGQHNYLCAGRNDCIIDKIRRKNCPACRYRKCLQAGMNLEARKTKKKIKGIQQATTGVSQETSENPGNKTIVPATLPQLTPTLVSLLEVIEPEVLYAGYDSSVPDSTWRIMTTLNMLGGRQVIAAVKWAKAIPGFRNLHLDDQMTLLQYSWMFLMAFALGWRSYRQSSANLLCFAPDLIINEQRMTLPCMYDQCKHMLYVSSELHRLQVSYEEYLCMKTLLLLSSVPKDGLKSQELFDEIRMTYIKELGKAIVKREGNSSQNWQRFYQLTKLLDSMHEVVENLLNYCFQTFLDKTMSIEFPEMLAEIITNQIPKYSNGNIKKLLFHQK
# Chain of 3',5'-cyclic-AMP phosphodiesterase 4B (Homo sapiens) (Q07343 whole entry, looked up): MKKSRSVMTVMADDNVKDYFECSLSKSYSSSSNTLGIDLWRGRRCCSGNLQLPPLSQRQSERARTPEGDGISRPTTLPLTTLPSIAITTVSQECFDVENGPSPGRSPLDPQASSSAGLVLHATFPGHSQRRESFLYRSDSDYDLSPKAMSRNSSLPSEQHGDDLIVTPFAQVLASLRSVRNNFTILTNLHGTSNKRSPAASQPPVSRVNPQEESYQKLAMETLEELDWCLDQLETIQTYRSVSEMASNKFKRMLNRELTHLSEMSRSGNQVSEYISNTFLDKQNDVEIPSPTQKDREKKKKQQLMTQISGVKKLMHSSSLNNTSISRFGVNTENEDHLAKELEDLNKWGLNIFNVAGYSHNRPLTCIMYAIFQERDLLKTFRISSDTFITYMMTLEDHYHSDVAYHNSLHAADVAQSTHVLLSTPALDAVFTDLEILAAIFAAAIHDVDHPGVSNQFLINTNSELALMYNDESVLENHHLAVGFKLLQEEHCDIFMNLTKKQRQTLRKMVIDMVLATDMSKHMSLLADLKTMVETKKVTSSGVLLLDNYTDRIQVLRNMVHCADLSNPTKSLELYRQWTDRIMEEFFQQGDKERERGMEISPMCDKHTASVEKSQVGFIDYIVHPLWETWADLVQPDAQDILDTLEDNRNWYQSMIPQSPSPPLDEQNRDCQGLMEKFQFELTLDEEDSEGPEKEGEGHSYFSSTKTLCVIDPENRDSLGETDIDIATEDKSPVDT
# Chain of ATP-dependent DNA helicase Q1 (Homo sapiens) (P46063 whole entry, looked up): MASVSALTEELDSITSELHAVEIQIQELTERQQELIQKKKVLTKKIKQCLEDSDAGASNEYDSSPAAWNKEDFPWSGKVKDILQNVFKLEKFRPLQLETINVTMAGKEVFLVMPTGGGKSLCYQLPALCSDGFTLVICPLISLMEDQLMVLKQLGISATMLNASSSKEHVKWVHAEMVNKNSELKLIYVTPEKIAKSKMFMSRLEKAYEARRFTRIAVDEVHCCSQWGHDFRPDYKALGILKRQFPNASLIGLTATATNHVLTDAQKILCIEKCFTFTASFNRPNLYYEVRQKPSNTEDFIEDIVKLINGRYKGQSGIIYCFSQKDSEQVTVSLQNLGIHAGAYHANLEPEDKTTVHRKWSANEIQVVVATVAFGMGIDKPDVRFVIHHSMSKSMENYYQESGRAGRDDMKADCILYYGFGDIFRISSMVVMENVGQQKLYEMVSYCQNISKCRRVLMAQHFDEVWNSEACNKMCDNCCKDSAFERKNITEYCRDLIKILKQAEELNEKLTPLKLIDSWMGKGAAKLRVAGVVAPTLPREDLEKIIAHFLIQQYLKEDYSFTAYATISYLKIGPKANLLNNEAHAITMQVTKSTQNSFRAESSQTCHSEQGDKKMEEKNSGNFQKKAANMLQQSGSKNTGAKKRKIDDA
compound,measurement,setting,value
CC(C)CN(C)c1nc(N)c(C(=O)N=C(N)N)nc1Cl,Potency,[1],0.794 µM (active)
same,"activity change, negative = inhibition",[2],-14% [at 38 µM]
same,"activity, negative = inhibition",[3],-2.92% [at 38 µM]
same,Potency,[4],> 46 µM
same,outcome,[5],inactive
same,Potency,[6],inactive
same,outcome,[7],inactive
same,Potency,[8],inactive
same,Potency,[9],inactive
same,Potency,[10],inactive
same,outcome,[11],inactive
same,outcome,[12],inactive
same,outcome,[13],inactive
same,outcome,[14],inactive
same,Potency,[15],inactive
same,Potency,[16],inactive
same,Potency,[17],11.2 µM (active)
same,Potency,[18],11.2 µM (active)
same,Potency,[19],3.98 µM (active)
same,Potency,[20],7.08 µM (active)
same,Potency,[21],2.82 µM (active)
same,Potency,[22],8.91 µM (active)
same,Potency,[23],inactive
same,Potency,[24],inactive
same,Potency,[25],8.28 µM (active)
same,Potency,[26],10.4 µM (active)
same,Potency,[27],44.7 µM (active)
same,outcome,[28],inactive
same,activation,[29],0.812%
same,outcome,[30],inactive
same,Potency,[31],2 µM (active)
